The structures appear in SMILES notation. Compounds without any hit were thinned out: in the full panel of roughly 83,000, 20% have a hit.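 Percent growth is the endpoint: 0 to 100 indicates growth inhibition (40 means 60% inhibition), 0 means no net growth, and negative values indicate cell death.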 The source made the active and inactive calls.

The experiment has as its system HCT-15 colon. The experiment is described as follows: NCI-60 one-dose screen, 48 h (100 = growth as untreated, 0 = no growth, -100 = all killed). To be noted: 10 µM unless noted. As to the method:
Growth inhibition of the HCT-15 human tumor cell line is measured as a screen for anti-cancer activity. Cells are grown in 96 well plates and exposed to the test compound for 48 hours. Compounds are tested at a single concentration, which is 10^-5 M for most compounds. The reported endpoint is percent growth (GI% or GIPRCNT), where numbers from 0 - 100% represent growth inhibition, and numbers from -100% - 0 represent cell death. For example, a value of 40 represents 60% growth inhibition. A value of 0 means no net growth occurred over the course of the experiment. A value of -40 indicates 40% of cells at the beginning of the experiment died by the end of the experiment. A value of -100 means all cells are dead at the end of the experiment.
NCI-60 Human Tumor Cell Lines Screen was performed using the standard one-dose NCI protocol, which is described in more detail at https://dtp.cancer.gov/discovery_development/nci-60/default.htm.
Compounds with GIPRCNT values below 10 were considered active. Activity score was based on GIPRCNT using the following formula: […]
Score is 0 for GIPRCNT values of 100 or above, 50 for GIPRCNT values of 0, and 100 for GIPRCNT values of -100.
In the case of `CN(C)c1ccc(/C=N\NC(=O)c2ccc3nc(-c4ccc(Cl)cc4)[nH]c3c2)cc1`, the growth was 66.8% (inactive).

Regarding `O=C(N/N=C/c1ccc(Cl)cc1)c1ccc(NC(=O)c2ccccn2)cc1`, the growth is 62.8% (inactive).

With `N=C(N)c1ccc(-c2ccc(-c3ccccc3)o2)o1`, the growth was 13% (inactive).

On to `Nc1c(Cl)cc(/C=C2\C=Cc3ccccc32)cc1Cl`, for which the growth was 100% (inactive).

For `Cc1cc(C)c2c(c1)N(C)c1ncnc(-n3c(C)nc4cc(C)ccc43)c1CC2C` (stereo not given), the growth is 32.6% (inactive).

On to `CCOc1ncc([N+](=O)[O-])c(OCC)n1`, for which the growth was 104% (inactive).

With `C#CCOc1cccc(Nc2ncnc3c2ncn3C2CCN(C(=O)CCl)C2)c1` (stereo not given), the growth is 1.63% (active).

For `COc1cccc(CNc2c3ccccc3nc3ccccc23)c1OC`, the growth was 19.8% (inactive).

For the molecule `CNCC[C@H](Oc1cccc2ccccc12)c1cccs1`, the growth is 101% (inactive).

In the case of `O=C(/C=C/c1ccccc1Cl)c1cccc(OCCCCOc2cccc(C(=O)/C=C/c3ccccc3Cl)c2)c1`, the growth was 103% (inactive).

Regarding `COc1ccc(Oc2ccc(/C=C/C(=O)c3ccc(OC)c(OC)c3)cc2)cc1`, the growth was 61.5% (inactive).

Take `COc1ccc2c(O)c(/C=C3\N=Nc4ncccc43)oc2c1C[C@@H]1CCNC[C@H]1F`: the growth is -1.3% (active).

As for `COc1cccc(-c2cn3nc(-c4cn(C)c5ccccc45)sc3n2)c1`, the growth was 73.7% (inactive).

On to `Cc1ncc(C(=O)Nc2ccc(CN3CCN(C)CC3)c(C(F)(F)F)c2)cc1C#Cc1cnc(N)c2ccc(C#N)cc12`, for which the growth was -77.4% (active).

Regarding `COc1cc(-c2ccc[nH]2)[nH]c1/C=C1\N=C(C)C(CC(=O)OCC(C)(C)C)=C1C`, the growth is -78% (active).

Consider `Oc1nc(NCc2ccccc2)sc1/C=C1\C=Nc2ncccc21`, for which the growth is 67.4% (inactive).

Regarding `COc1cc(/C=N/NC(=O)c2ccc(-n3cc(-c4ccccc4)nn3)cc2)cc(OC)c1OC`, the growth was 76.2% (inactive).

Take `COc1ccc(/C=C(/C(=O)N2CCNCC2)c2cc(OC)c(OC)c(OC)c2)cc1O`: the growth was 96.6% (inactive).

Consider `CCNC(=O)N1CCc2c(Br)c3c(c(OC)c2C1Cc1ccc(OC)cc1)OCO3` (stereo not given), for which the growth was 24.6% (inactive).

Take `CC(C)(C)OC(=O)CN1CCc2c(sc3ncnc(N4CCN(c5ccc(F)cc5)CC4)c23)C1`: the growth is 96.6% (inactive).

Regarding `CNC(=O)c1cc(Oc2ccc3c(c2)sc2nc(-c4ccc(Cl)c(C(F)(F)F)c4)cn23)ccn1`, the growth was 65% (inactive).

As to `O=C(CCCCCCCC(=O)N1CCCCC1)N1CCCCC1`, the growth was 96.8% (inactive).

With `Cc1ccccc1N1CCN(C(=S)c2ccccc2)CC1`, the growth was 98.8% (inactive).

For the molecule `Nc1nc(C(=O)N/N=C/c2ccc(F)cc2)nn1-c1ccc(S(N)(=O)=O)cc1`, the growth is 108% (inactive).

Consider `CS(=O)(=O)Nc1cc(-c2ccc3ncnc(Nc4ccc5c(cnn5Cc5ccncc5)c4)c3c2)cnc1Cl`, for which the growth was 92.3% (inactive).

As for `CC/C(=C(/c1ccc(O)cc1)c1ccc(OCCN2CCCCC2)cc1)c1ccc(OC)cc1`, the growth was 20.1% (inactive).

On to `O=C1/C(=C/c2c[nH]c(=O)[nH]c2=O)SC(=S)N1Cc1ccccc1`, for which the growth is 104% (inactive).

In the case of `COC(=O)/C=C1/SC(=NCc2ccccc2)N(CCc2c[nH]c3ccccc23)C1=O`, the growth is 58.5% (inactive).

Take `CCCn1c(=S)sc2c(NNC(C)=O)nc(C)nc21`: the growth was 90.2% (inactive).

Consider `COc1cc(N2C(=O)[C@H](Cl)C2c2ccc(SC)cc2)cc(OC)c1OC` (stereo not given in full), for which the growth was 4.62% (active).

Regarding `c1ccc(Nc2nc3c(s2)CCc2c[nH]cc2-3)nc1`, the growth was 102% (inactive).

As for `CCCc1cc(=O)oc2c(C(=O)CC(C)C)c(O)c(CC=C(C)C)c(O)c12`, the growth is 16.9% (inactive).

On to `CCOC(=O)c1c(NC(=O)c2ccccc2)sc2c3c(ccc12)OCN(C)C3`, for which the growth was -48.4% (active).

Take `Cc1cc(Cl)nc(N2CCN(CCNc3ccnc4cc(Cl)ccc34)CC2)n1`: the growth is 22.4% (inactive).

`COc1nc(/C=C\Nc2ccc3c(c2)OCCOCCOCCOCCO3)nc(OC)n1`: the growth is 91.5% (inactive).

As for `CC(=O)c1ccc(-n2cc(CN3CCN(c4cc5c(cc4F)c(=O)c(C(=O)O)cn5C4CC4)CC3)nn2)cc1`, the growth is 93.8% (inactive).

Regarding `COc1ccc(/C=C(\C(=O)NCc2cccnc2)S(=O)(=O)c2ccccc2)cc1OC`, the growth is 28.3% (inactive).

Regarding `CCCCCCCCCCOC(=O)c1nn(C(C)=O)c2cc(C)c(C)cc12`, the growth was 98.8% (inactive).

Turning to `CC(C)c1ccc2c(c1)CC[C@H]1[C@](C)(C(=O)OCC#CCN3CCCC3)CCC[C@]21C`, the growth is 42.7% (inactive).

For the molecule `OC1CSSC1Cn1cnc2c(Nc3ccc(OCc4cccc(F)c4)c(Cl)c3)ncnc21` (stereo not given), the growth is -64% (active).

Source of the values: PubChem BioAssay (NCI).
